# LYPLA2 counter = LYPLA2 (human) inhibition in PME1 counter-screen. recombinant LYPLA2, FP-Rh probe fluorescence polarization. O95372. 320,000 compounds, 0.38% hits. inhibition, % at 5.9 µM;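 active means inhibition above the screen-wide mean plus 3 SD, limit set per campaign, cut at about 26% in these data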
# PAD4 inh = inhibitors of human PAD4; Q9UM07; recombinant PAD4, RCA probe fluorescence polarization; AID 485272; inhibition, % at 6.36 µM; 330,000 compounds, 0.41% hits;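 active means percent inhibition above a cutoff equal to the mean of all tested compounds plus 3 SD, cut at about 15% in these data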
# Target sequence (Q9UM07 whole entry, looked up): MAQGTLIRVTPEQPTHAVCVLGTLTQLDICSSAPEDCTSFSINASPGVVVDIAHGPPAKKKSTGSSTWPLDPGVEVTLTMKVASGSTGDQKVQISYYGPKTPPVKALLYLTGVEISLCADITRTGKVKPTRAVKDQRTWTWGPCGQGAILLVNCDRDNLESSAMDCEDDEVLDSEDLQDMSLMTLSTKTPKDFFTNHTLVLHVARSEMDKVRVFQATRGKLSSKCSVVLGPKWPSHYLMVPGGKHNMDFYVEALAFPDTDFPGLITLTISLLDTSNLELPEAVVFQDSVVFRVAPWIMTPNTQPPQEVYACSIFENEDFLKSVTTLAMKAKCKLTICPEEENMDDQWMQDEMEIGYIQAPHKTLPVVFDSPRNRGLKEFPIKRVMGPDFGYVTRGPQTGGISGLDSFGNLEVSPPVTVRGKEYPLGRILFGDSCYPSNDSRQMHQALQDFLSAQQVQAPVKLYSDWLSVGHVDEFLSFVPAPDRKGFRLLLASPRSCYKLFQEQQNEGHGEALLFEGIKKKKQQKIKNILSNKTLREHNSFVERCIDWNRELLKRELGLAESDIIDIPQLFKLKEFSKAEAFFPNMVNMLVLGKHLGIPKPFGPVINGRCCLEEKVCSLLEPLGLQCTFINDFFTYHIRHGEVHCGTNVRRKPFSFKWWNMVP
# Fam108B inh = counter-screen for RBBP9 inhibitors: inhibitors of mouse Fam108B | recombinant Fam108B, FP-Rh probe fluorescence polarization | inhibition, % at 9.51 µM | 300,000 compounds, 0.33% hits;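 active means inhibition above the screen mean inhibition plus 3 SD, computed separately per campaign, cut at about 18% in these data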;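 further: inhibitors lower polarization as less probe binds the enzyme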
# GSTO1 counter = GSTO1 inhibition, counter-screen for RBBP9 inhibitors; inhibition, % at 5.96 µM; 300,000 compounds, 1.1% hits; P78417; recombinant GSTO1, activity-based probe fluorescence polarization;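 active means inhibition above the campaign mean inhibition plus 3 SD, cut at about 35% in these data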
# PME-1 primary = PME-1 (human) inhibition. Q9Y570. recombinant PME-1, FP-Rh probe fluorescence polarization. inhibition, % at 5.9 µM. 320,000 compounds, 0.53% hits;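 active means inhibition above the campaign mean of all compounds plus 3 SD, cut at about 26% in these data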;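 further: competitive labeling of PME-1 active site by serine hydrolase directed probe; inhibitors block probe labeling so polarization falls and inhibition rises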
# LYPLA1 counter = blocks human lysophospholipase 1, a PME1 counter-screen; AID 2174; O75608; recombinant LYPLA1, FP-Rh probe fluorescence polarization; 320,000 compounds, 0.16% hits; inhibition, % at 5.9 µM;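 active means inhibition above the mean of all tested compounds plus 3 SD, set per campaign, cut at about 14% in these data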;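 further: inhibitors block serine hydrolase probe labeling of LYPLA1 so polarization falls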
# A number is an active result; – = inactive; · = no result given. Shown are actives, neighbours in structure and some others; about 1.8% of the full set was active somewhere.
SMILES,LYPLA2 counter,PAD4 inh,Fam108B inh,GSTO1 counter,PME-1 primary,LYPLA1 counter
COc1ccccc1CCN=C(N)NS(=O)(=O)c1ccc(C)c(C)c1,–,–,–,–,–,–
CCOc1ccc(NS(=O)(=O)c2ccc3c(c2)oc(=O)n3C)cc1,–,–,–,36,–,–
CC(NC(=O)CCl)c1ccc(Cl)c(Cl)c1 (centres undefined),–,–,–,96,–,–
CC(=O)NCc1ccc(C(=O)CCl)cc1,–,–,–,50,–,–
Cc1nn(CC(=O)OCC(=O)Nc2cccc(S(N)(=O)=O)c2)c(C)c1[N+](=O)[O-],·,–,·,·,·,·
COc1cccc2[nH]c(C(=O)NC(C)c3ccccc3)cc12 (centres undefined),–,–,–,–,–,–
C=CCOc1c(/C=N\NC(N)=O)cccc1OC,–,–,–,–,–,–
COc1cccc(Oc2ccc(S(=O)(=O)N3CCCC3)cc2[N+](=O)[O-])c1,–,–,–,–,26,–
CCCNC(=O)c1ccc(Cn2cc(-c3ccc(OC)cc3)nc2C(C)N)cc1 (centres undefined),–,–,–,–,–,–
COc1ccccc1NCCC(=O)O,–,–,–,–,–,–
Cc1sc2ncnc(NCCCN3CCCC3=O)c2c1C,–,–,–,37,–,–
CC(NC(=O)C(=O)NCCc1c[nH]c2ccccc12)c1ccccc1 (centres undefined),–,–,–,–,–,–
O=C(O)c1ccc(NC2=C(N3CCOCC3)C(=O)c3ccccc3C2=O)cc1,–,–,–,46,–,–
COc1cccc(C(=O)Nc2ccc3nc(N4CCN(c5ncccn5)CC4)cc(C)c3c2)c1OC,–,–,–,37,–,–
CC1CCN(C(=O)Nc2ccc3nsnc3c2)CC1,–,–,–,–,–,–
Cc1ccc(C)c(N=Cc2cc3c(cc2[N+](=O)[O-])OCO3)c1,–,–,–,–,–,–
COC(=O)CCC(=O)OC1(C)C(=O)C2=CN(CCc3ccccn3)C(c3ccc(OC)cc3)=CC2=C(Br)C1=O (centres undefined),–,–,–,66,–,–
CN(C)c1ccc(NC(=O)Nc2ccc3snnc3c2)cc1,–,–,–,–,32,–
CC(=O)C(C(C)=O)C1(O)C(=O)c2ccccc2C1=O,–,–,–,75,–,–
CCCCCn1c(NC(=O)c2ccco2)c(S(=O)(=O)c2ccc(C)cc2)c2nc3ccccc3nc21,–,–,–,–,–,–
Oc1ccc2c(c1)C1CCCC1(N1CCOCC1)O2 (centres undefined),–,–,–,42,–,–
CC(=O)N1CC=C2C(C#N)=C(N)C(C#N)(C#N)[C@H](c3ccoc3)[C@H]2C1,–,–,–,–,–,–
CC(=O)Nc1ccc(NC2CCCCC2NS(=O)(=O)c2ccccc2)cc1 (centres undefined),–,–,–,–,–,–
CCOc1ccccc1N1C(=O)CC(Nc2ccc(N3CCOCC3)cc2)C1=O (centres undefined),–,19,–,–,–,–
CC(C(=O)N1c2ccccc2CC1C)N1CCN(S(=O)(=O)c2ccccc2F)CC1 (centres undefined),–,–,·,·,–,–
SMILES,LYPLA2 counter,PAD4 inh,Fam108B inh,GSTO1 counter,PME-1 primary,LYPLA1 counter
CCOc1ccc(NC(=S)Nc2ccc(OCC)cc2)cc1,–,–,–,–,–,–
O=C(O)c1ccc([N+](=O)[O-])c2c1C(=O)c1ccccc1C2=O,–,–,–,–,–,–
Cc1cc(N/N=C/c2cccc(Cl)c2)nc(-n2nc(C)cc2C)n1,–,–,–,–,–,–
COc1cc(OC)c(NC(=S)Nc2cc(Cl)cc(Cl)c2)cc1Cl,–,–,21,–,–,–
CC(C)=NNc1nc2sc3c(c2c(=O)[nH]1)CC(C)(C)OC3,–,–,–,–,36,–
COc1cc(C(=S)N2CCN(c3ccccc3Cl)CC2)cc(O)c1O,–,–,–,37,–,–
CC(Oc1ccc2c3c(c(=O)oc2c1)CCCC3)C(=O)NCc1ccncc1 (centres undefined),–,–,–,–,–,–
Cn1c(=O)oc2cc(S(=O)(=O)N3CCC(C(=O)N4CCN(c5ccccc5)CC4)CC3)ccc21,–,–,–,–,–,–
CCN(CC(=O)Nc1c(F)cccc1F)C(=O)c1n[nH]c2ccccc12,–,–,–,–,–,–
CC(=O)N(C)C1=C(O)c2ccccc2C(=O)C1=O,–,–,–,–,–,–
COCCCn1c(SCC(=O)Nc2ccc(NC(C)=O)cc2)nc2sc3c(c2c1=O)CCC3,–,–,–,–,–,–
CC(=O)OCC1(C)CN(c2ccccc2)N(C(=O)c2ccc(F)cc2)C1=O (centres undefined),–,–,–,36,–,–
CCCCN(C)CCCNC(=O)c1cn(CC)c2ccc(S(=O)(=O)N3CCc4ccccc4C3)cc2c1=O,–,–,–,–,40,–
CCC1(c2ccccc2)NC(=O)N(CC(=O)Nc2cc(S(=O)(=O)N3CCCCC3)ccc2OC(C)C)C1=O (centres undefined),–,–,–,–,–,–
O=C(N/N=C1/C(=O)c2cccc3cccc1c23)c1ccc(Cl)cc1,31,–,–,–,–,–
Cc1nc2ccccc2c(=O)n1/N=C/c1ccccc1O,–,–,–,–,–,–
Oc1cccc(/C=N/Nc2cc(N3CCCC3)nc(N3CCCC3)n2)c1,–,–,–,36,31,–
CC(=O)Nc1ccc(NC(=O)Nc2ccc3c(c2)N(C)C(=O)CS3)cc1,–,–,–,–,–,–
CCC(C)C1=CC(=Nc2c(C)n(C)n(-c3ccccc3)c2=O)C=C(C(C)CC)C1=O (centres undefined),–,–,–,–,–,–
O=C(CSc1nnc(NC2CCCCC2)s1)N1CCOCC1,–,–,·,·,–,–
c1ccc(-c2c(-c3ccccc3)n(Cc3ccco3)c3ncnc(NCCCn4ccnc4)c23)cc1,–,–,–,–,–,–
CN=c1scc(-c2cccs2)n1/N=C/c1ccc(O)c(O)c1O,–,–,–,–,31,–
CC(C)(C)C(Cn1ccnc1)NC(=O)c1ccc2nc(C3CC3)oc2c1 (centres undefined),–,–,–,–,–,–
OC[C@@H]1CC[C@@H](Cc2ccc(-c3ccccc3)cc2)O1,·,–,·,·,·,·
COc1ccc(/C=N/NC(=O)c2nn(-c3ccccc3)c(=O)c3c(N)scc23)cc1,–,–,–,53,–,–
Cc1ccc(NS(=O)(=O)c2ccc3c(c2)oc(=O)n3C)cc1C,–,–,–,37,–,–
Cc1ccc(N=Cc2cc3c(cc2[N+](=O)[O-])OCO3)cc1[N+](=O)[O-],–,–,–,36,–,–
COc1c(Cl)cc(C(=O)NN)cc1Cl,–,–,–,–,–,–
COc1ccccc1CN1CC(C(=O)NCc2cc(C(C)C)no2)CCC1=O (centres undefined),–,–,–,–,–,–
CC(C)N(CC(=O)Nc1ccc(Cl)cc1C(F)(F)F)C(=O)CCl,–,–,–,66,–,–

# Screening data (PubChem)
